Measured values reported in PubChem BioAssay (Tox21).
Results filed as inconclusive are left out. Calls of active or inactive are those of the source. Unless noted, calls follow the shape of the dose curve; as a rule, active = well fitted curve in the direction sought with a large enough effect in the repeat runs; inconclusive = weak or mixed curves; inactive = no such curve, though single readings can be large; an effect the other way counts as inactive or inconclusive.

Tests used:
[1] = molecular target: Retinoic acid receptor RXR-alpha (Homo sapiens) (UniProt P19793); assay: qHTS assay to identify small molecule agonists of the RXR signaling pathway (AID 1159527; calls by dose curve; also: nearly all actives have a fitted effect of over 35% in size)
How it was run: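 Agonist mode; 9-cis retinoic acid positive control. HEK 293T UAS-bla reporter cells, 2% charcoal-stripped FBS, 16 hr compound exposure at 37 C/5% CO2. LiveBLAzer B/G FRET substrate 2 hr RT; ex 405, em 460/530 nm.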

[2] = qHTS assay to identify small molecule agonists of the RXR signaling pathway - cell viability counter screen (AID 1159529); also: series mostly up to about 77 µM; nearly all actives have a fitted effect of over 50% in size
How it was run: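 Luminescence from CellTiter-Glo (30 min, RT) measured viability in the same wells as the beta-lactamase reporter readout. Cells: GeneBLAzer RXR-alpha HEK 293T, 2% charcoal-stripped FBS. Compound exposure 16 hr, 37 C.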

[3] = qHTS assay to identify small molecule antagonists of the retinoid acid receptor (RAR) signaling pathway - cell viability counter screen (AID 1159551); also: nearly all actives have a fitted effect of over 35% in size
How it was run: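 C3RL4 cells were seeded overnight at 37 C, then treated with compounds plus 1 uM (final) retinol for 6 h at 37 C. Viability was read as ATP by CellTiter-Glo luminescence after 30 min at room temperature.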

[4] = qHTS assay to identify small molecule antagonists of the retinoic acid receptor (RAR) signaling pathway (AID 1159552; also: nearly all actives have a fitted effect of over 50% in size)
How it was run: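 Luminescence from a RARE luciferase reporter in C3RL4 cells served as read-out. Cells received compounds together with 1 uM final retinol and incubated 6 hr at 37 C before detection reagent was added for 30 min at room temperature.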

[5] = qHTS assay to identify small molecule agonists of the retinoic acid receptor (RAR) signaling pathway (AID 1159553)
How it was run: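 C3RL4 cells carrying a RARE luciferase reporter were plated overnight at 37 C, then exposed to compounds in DMSO for 6 hr at 37 C and 5% CO2. Luminescence was read 30 min after luciferase reagent addition at room temperature.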

[6] = qHTS assay to identify small molecule antagonists of the estrogen related receptor (ERR) signaling pathway from Tox21 library - cell viability counter screen (AID 1224834); also: nearly all actives have a fitted effect of over 30% in size
How it was run: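 ERR reporter cells were plated 6 h before compound addition, then exposed to test compounds in DMSO for 17.5 h at 37 C. Viability was read as CellTiter-Fluor fluorescence after a 30-minute incubation at 37 C.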

[7] = molecular target: Luciferin 4-monooxygenase (Photinus pyralis) (UniProt P08659); assay: qHTS assay to identify small molecule inhibitors of firefly luciferase (AID 1224835); also: series mostly up to about 120 µM; nearly all actives have a fitted effect of over 25% in size
How it was run: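 Quantitative HTS format; KM concentrations of both substrates. Purified P. pyralis FLuc activity quantified from luminescence images.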

[8] = qHTS assay to identify small molecule agonists of the constitutive androstane receptor (CAR) signaling pathway - cell viability counter screen (AID 1224836); also: series mostly up to about 92 µM; nearly all actives have a fitted effect of over 45% in size
How it was run: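 Viability read-out: CellTiter-Fluor fluorescence after 23 h compound exposure at 37 C/5% CO2 in double-stable HepG2-CYP2B6-hCAR cells, with PK11195 present at 0.75 uM final; compounds tested in 15-point titration.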

[9] = qHTS assay to identify small molecule antagonists of the constitutive androstane receptor (CAR) signaling pathway - cell viability counter screen (AID 1224837); also: series mostly up to about 92 µM; nearly all actives have a fitted effect of over 45% in size
How it was run: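 HepG2 cells stably expressing hCAR and a CYP2B6-2.2kb reporter were plated and pre-incubated 4 hr at 37 C/5% CO2, then given compounds at 15 concentrations plus 50 nM CITCO (final). After 23 hr, viability was read by CellTiter-Fluor fluorescence.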

[10] = molecular target: Nuclear receptor subfamily 1 group I member 3 (Homo sapiens) (UniProt Q14994); assay: qHTS assay to identify small molecule antagonists of the constitutive androstane receptor (CAR) signaling pathway (AID 1224838); also: nearly all actives have a fitted effect of over 40% in size; also: potency is read from the fitted curve at half-maximal effect
How it was run: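 HepG2 cells stably co-transfected with hCAR and a CYP2B6-2.2kb luciferase reporter were seeded 4 h before compound addition at 15 concentrations. Cells were stimulated with 50 nM CITCO (final) for 24 h at 37 C; luciferase luminescence was then read.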

[11] = molecular target: Nuclear receptor subfamily 1 group I member 3 (Homo sapiens) (UniProt Q14994); assay: qHTS assay to identify small molecule agonists of the constitutive androstane receptor (CAR) signaling pathway (AID 1224839);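 also: HepG2 cells stably carrying human CAR and a CYP2B6 luciferase reporter; series mostly up to about 92 µM; nearly all actives have a fitted effect of over 15% in size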
How it was run: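 Luminescence read-out (ONE-Glo, 30 min, room temperature) from double-stable HepG2-CYP2B6-hCAR cells exposed 24 h to 15-point compound series in presence of 0.75 uM PK11195 final.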

[12] = qHTS assay to identify small molecule antagonists of the estrogen related receptor signaling pathway with the pleiotropic PPARgamma coactivator (PGC) from Tox21 10K library - cell viability counter screen (AID 1224840; active = well fitted cell-killing curve with a large enough effect in the repeat runs, not every such curve was filed as active; also: nearly all actives have a fitted effect of over 40% in size)
How it was run: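 PGC/ERR cells were seeded at 2,000 cells/well and left 6 hours at 37 C/5% CO2 before pin-tool addition of compounds in DMSO. After 17.5 hours at 37 C, CellTiter-Fluor was added and fluorescence read 30 minutes later.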

[13] = molecular target: Thyrotropin receptor (Homo sapiens) (UniProt P16473); assay: qHTS assay to identify small molecule agonists of the thyroid stimulating hormone receptor (TSHR) signaling pathway (AID 1224843; calls by dose curve; also: nearly all actives have a fitted effect of over 45% in size)
How it was run: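 Cell line HEK293 with TSHR; density 800/well. Exposure 30 min RT. Readout HTRF cAMP (cAMP-d2/anti-cAMP-cryptate), 1 h RT before reading.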

[14] = qHTS assay to identify small molecule agonists of the hypoxia (HIF-1) signaling pathway - cell viability counter screen (AID 1224844; calls by dose curve; also: nearly all actives have a fitted effect of over 50% in size)
How it was run: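 HRE-bla ME-180 cells in medium with 0.5% dialyzed FBS were preincubated 5 hrs at 37C, exposed to compounds for 17 hrs, then viability was read as CellTiter-Glo luminescence after 30 min at room temperature, in the reporter wells.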

[15] = qHTS assay to identify small molecule agonists of H2AX (AID 1224845; active = well fitted activation curve with a large enough effect in the signal ratio in the repeat runs, not every such curve was filed as active; the % refers to the signal ratio)
How it was run: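 Wild-type CHO-K1 cells plated overnight, then exposed 3 hr at 37C to compounds at 15 concentrations (0.76% DMSO). Lysed, then HTRF anti-pH2AX(S139)-cryptate/anti-H2AX-d2 detection after 24 hr at room temperature; emissions 665 and 620 nm.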

[16] = qHTS assay to identify small molecule agonists of the hypoxia (HIF-1) signaling pathway (AID 1224846; active = well fitted activation curve with a large enough effect in the signal ratio in the repeat runs, not every such curve was filed as active; the % refers to the signal ratio)
How it was run: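 HRE-bla ME-180 cells (beta-lactamase reporter under hypoxia response element) were plated at 2,000 cells/well in medium with 0.5% dialyzed FBS, rested 5 hrs, then given compounds in DMSO for 17 hrs at 37C, 5% CO2. Reporter induction was read with CCF4-AM FRET substrate.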

[17] = qHTS assay to identify small molecule agonists of H2AX - cell viability counter screen (AID 1224847; calls by dose curve; also: top concentration of the series differs between compounds; nearly all actives have a fitted effect of over 30% in size)
How it was run: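 CHO-K1 wt, 1000 cells/well, o/n 37C; cpds 15 conc, 3 h 37C, 0.76% DMSO; CellTiter-Glo, 30 min RT, luminescence.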

Measured: Potency

Sequence of Retinoic acid receptor RXR-alpha (Homo sapiens) (P19793 whole entry, looked up): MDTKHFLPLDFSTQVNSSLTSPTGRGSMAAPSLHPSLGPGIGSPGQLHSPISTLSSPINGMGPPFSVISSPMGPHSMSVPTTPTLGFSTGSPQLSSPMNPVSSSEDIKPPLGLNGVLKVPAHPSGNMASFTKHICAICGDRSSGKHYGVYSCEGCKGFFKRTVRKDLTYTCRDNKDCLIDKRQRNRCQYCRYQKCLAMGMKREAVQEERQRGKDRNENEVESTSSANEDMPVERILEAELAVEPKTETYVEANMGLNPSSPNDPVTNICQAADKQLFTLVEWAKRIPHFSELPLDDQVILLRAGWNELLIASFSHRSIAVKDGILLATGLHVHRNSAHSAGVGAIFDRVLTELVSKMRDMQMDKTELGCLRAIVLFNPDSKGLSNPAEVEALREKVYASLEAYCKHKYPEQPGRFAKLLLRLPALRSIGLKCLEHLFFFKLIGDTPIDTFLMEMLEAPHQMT
Sequence of Nuclear receptor subfamily 1 group I member 3 (Homo sapiens) (Q14994 whole entry, looked up): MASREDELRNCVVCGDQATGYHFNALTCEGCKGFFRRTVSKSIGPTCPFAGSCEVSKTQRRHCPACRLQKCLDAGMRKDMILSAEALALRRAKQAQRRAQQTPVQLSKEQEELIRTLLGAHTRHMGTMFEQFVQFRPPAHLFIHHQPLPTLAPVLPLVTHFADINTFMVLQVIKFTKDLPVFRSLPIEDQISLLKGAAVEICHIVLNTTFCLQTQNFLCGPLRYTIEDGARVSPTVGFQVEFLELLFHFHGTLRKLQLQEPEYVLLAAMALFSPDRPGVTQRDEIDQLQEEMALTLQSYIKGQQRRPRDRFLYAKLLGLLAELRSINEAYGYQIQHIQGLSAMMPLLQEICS
Sequence of Luciferin 4-monooxygenase (Photinus pyralis) (P08659 whole entry, looked up): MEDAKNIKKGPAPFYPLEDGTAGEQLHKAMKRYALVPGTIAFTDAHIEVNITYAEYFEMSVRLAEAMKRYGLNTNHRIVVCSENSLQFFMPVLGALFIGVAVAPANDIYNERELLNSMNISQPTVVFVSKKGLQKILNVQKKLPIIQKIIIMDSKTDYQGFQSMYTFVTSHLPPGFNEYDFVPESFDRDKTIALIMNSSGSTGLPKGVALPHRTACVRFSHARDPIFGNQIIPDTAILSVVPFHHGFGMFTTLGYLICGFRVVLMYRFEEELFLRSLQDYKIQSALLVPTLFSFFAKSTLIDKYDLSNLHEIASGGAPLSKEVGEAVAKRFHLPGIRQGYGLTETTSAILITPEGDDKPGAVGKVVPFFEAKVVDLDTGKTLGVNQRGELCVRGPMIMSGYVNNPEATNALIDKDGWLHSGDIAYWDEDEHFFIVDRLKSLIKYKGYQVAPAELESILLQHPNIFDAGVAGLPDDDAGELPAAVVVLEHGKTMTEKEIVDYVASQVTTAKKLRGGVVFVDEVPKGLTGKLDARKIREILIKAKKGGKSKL
Sequence of Thyrotropin receptor (Homo sapiens) (P16473 whole entry, looked up): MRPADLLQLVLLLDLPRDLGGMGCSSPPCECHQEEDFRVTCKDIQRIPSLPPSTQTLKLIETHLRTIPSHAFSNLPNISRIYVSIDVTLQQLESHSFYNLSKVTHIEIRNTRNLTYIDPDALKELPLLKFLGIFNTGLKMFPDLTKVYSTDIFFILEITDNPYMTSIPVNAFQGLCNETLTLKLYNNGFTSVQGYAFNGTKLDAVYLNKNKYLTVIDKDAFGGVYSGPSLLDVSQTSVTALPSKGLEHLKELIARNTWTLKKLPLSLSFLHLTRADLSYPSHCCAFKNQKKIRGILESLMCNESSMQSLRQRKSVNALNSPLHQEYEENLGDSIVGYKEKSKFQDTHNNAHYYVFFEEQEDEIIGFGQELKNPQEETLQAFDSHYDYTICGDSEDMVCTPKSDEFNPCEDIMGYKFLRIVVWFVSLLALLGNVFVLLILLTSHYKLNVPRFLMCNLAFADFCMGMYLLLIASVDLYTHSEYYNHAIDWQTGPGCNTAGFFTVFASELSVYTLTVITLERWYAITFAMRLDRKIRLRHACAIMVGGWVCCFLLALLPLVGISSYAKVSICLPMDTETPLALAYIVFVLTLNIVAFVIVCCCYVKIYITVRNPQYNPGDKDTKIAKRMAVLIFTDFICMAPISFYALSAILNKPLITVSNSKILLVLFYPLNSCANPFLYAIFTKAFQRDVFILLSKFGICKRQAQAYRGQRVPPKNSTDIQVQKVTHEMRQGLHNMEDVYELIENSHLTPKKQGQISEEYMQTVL

CC(C)CO
inactive: [1] | [2] | [3] | [4] | [5] | [6] | [7] | [8] | [9] | [10] | [11] | [12] | [13] | [14] | [15] | [16] | [17]

C=C(C)c1cccc(C(C)(C)N=C=O)c1
active: [10] 7.7 µM
inactive: [1] | [2] | [3] | [4] | [5] | [6] | [7] | [8] | [9] | [11] | [12] | [13] | [14] | [15] | [16] | [17]

N#CCC(=O)NN
inactive: [1] | [2] | [3] | [4] | [5] | [6] | [7] | [8] | [9] | [10] | [11] | [12] | [13] | [14] | [15] | [16] | [17]

O=[N+]([O-])c1c(Cl)cc(Cl)cc1Cl
inactive: [1] | [2] | [3] | [4] | [5] | [6] | [7] | [8] | [9] | [10] | [11] | [12] | [13] | [14] | [15] | [16] | [17]

O=C1NC(c2ccccc2)(c2ccccc2)C(=O)N1COP(=O)(O)O
inactive: [1] | [2] | [3] | [4] | [5] | [6] | [7] | [8] | [9] | [10] | [11] | [12] | [13] | [14] | [15] | [16] | [17]

CCOc1ccccc1OCC1CNCCO1 (stereo unspecified)
inactive: [1] | [2] | [3] | [4] | [5] | [6] | [7] | [8] | [9] | [10] | [11] | [12] | [13] | [14] | [15] | [16] | [17]

COC(=O)/C=C\C(=O)O
inactive: [1] | [2] | [3] | [4] | [5] | [6] | [7] | [8] | [9] | [10] | [11] | [12] | [13] | [14] | [15] | [16] | [17]

COc1cc(/C=C/C(N)=O)cc(OC)c1OC
inactive: [1] | [2] | [3] | [4] | [5] | [6] | [7] | [8] | [9] | [10] | [11] | [12] | [13] | [14] | [15] | [16] | [17]
